PubChem BioAssay AID1458 (National Center for Advancing Translational Sciences (NCATS), 2008)
Hit rate of the full screen: of about 210,000 compounds, about 5,900 (2.8%) were called active. Another 5% or so got no clear call; they are omitted. Only a selection was taken, and actives are over-represented in it overall. Unmarked numbers belong to inactive results. The call rests on the fitted dose curve; in most records, active means well fitted activation curve with a large enough effect; inconclusive means small, poorly fitted or top-dose-only effect; inactive means no such curve, though single readings can be large or run the other way.

Experiment: qHTS Assay for Enhancers of SMN2 Splice Variant Expression; further: nearly all actives have a fitted effect of over 55% in size; on activity change, positive = activation: % of control where 0% means no effect
Settings: HEK293 SMN2-luciferase splicing reporter, luminescence, 30-36 h; series mostly up to 46.1 µM; activity change, positive = activation: at the top concentration
Procedure, shortened: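 qHTS luciferase splicing reporter: luminescence rises when SMN2 exon 7 is included in transfected HEK293 cells. Compound exposure lasted 30-36 h at 37C, with 4.5 mM final sodium butyrate as control, followed by a ONE-Glo read.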
Potency means the concentration at half of the fitted maximal effect.

Row | Compound | Potency | activity change, positive = activation
1 | CCOc1ccc(OCc2cccc(C(=O)N(CC)CC)c2)cc1 | 5.01 µM (active) | –
2 | c1ccc2[nH]c(-c3nc4ccccc4[nH]3)nc2c1 | 7.94 µM (active) | –
3 | Oc1cccc2ccc(/C=C/c3ccc(Br)s3)nc12 | 8.91 µM (active) | –
4 | CC(C)C(=O)OCC(=O)Nc1ccc2c(c1)CCC2 | – | 10.6%
5 | O=C(Nc1ccccc1)c1ccccc1NC(=O)C(F)(F)F | 10 µM (active) | –
6 | COc1ccc(-c2nnco2)cc1OC | – | -2.06%
7 | COc1ccc(CNC(=O)Cn2nnc(-c3ccccc3F)n2)cc1 | – | 1.17%
8 | CCOc1ccc(CNCCSc2nnnn2C)cc1 | – | -10.5%
9 | O=C(Nc1nnc(C2CC2)s1)c1ccccn1 | 2.82 µM (active) | –
10 | COc1cccc(-c2nc(CS(=O)(=O)CC(=O)NCCc3ccc(OC)c(OC)c3)c(C)o2)c1 | – | -49.1%
11 | CCOC(=O)CSc1nnc(-c2cccc(Br)c2)o1 | – | -5.07%
12 | Cc1n[nH]c(=S)n1/N=C/c1ccc(Br)o1 | – | 2.13%
13 | C=Cc1ccc(Cn2c(C(=O)OC)cc3sc(C)cc32)cc1 | – | 18.4%
14 | Cc1ccc(-c2nnc(SC(C)C#N)n2N)cc1 (stereo not drawn) | – | 5.91%
15 | Cc1cc(NS(=O)(=O)c2ccc(NC(=O)c3ccccc3C)cc2)nc(C)n1 | – | -6.19%
16 | Cc1cc(NC(=O)Cn2nc(C(F)(F)F)c3c2CCCC3)no1 | 14.1 µM (active) | –
17 | Cc1ccc(N)cc1-n1c(C)ccc1C | 28.2 µM (active) | –
18 | O=C(CCCn1c(SCC(=O)c2ccc(F)cc2)nc2ccccc2c1=O)NCc1ccco1 | – | -22%
19 | CCc1ccc2oc(-c3ccc(NC(=O)c4cc5ccccc5o4)cc3)nc2c1 | – | 6.02%
20 | CCCOc1ccc(CNC(=O)C2CCN(c3nn4c(=O)cc(C)nc4s3)CC2)cc1 | – | 11.9%
21 | Cc1cc(C(=O)NCCCc2ccccc2)no1 | – | 24%
22 | Cc1ccc(C)c(N2CCN(Cc3nnc(-c4ccccc4)o3)CC2)c1 | – | -9.43%

Row | Compound | Potency | activity change, positive = activation
23 | Cc1nn(-c2ccccc2)c2c1C(c1cccc([N+](=O)[O-])c1)N(c1ccccc1)C(=O)N2 (stereo not drawn) | – | 24.3%
24 | Cc1nc(C)c(-c2csc(NCCc3ccccc3)n2)s1 | – | -52.2%
25 | Cc1ccc(S(=O)(=O)N(NC2=NS(=O)(=O)c3ccccc32)C(=O)c2ccccc2)cc1 | – | -33.5%
26 | O=C(NCc1ccc(F)cc1)c1ccc2nc(N3CCCCC3)sc2c1 | 4.47 µM (active) | –
27 | O=C1NC(Nc2nc3ccccc3s2)(C(F)(F)F)C(=O)N1C1CCCCC1 (stereo not drawn) | – | 9.35%
28 | COc1ccc(N(C)C(=O)CCS(=O)(=O)c2cccc3nsnc23)cc1 | – | 9.32%
29 | CC(=O)Nc1ccc(NC(=O)CSc2nnc3c4cc(Br)ccc4n(C)c3n2)cc1 | – | 3.66%
30 | Cc1nc(SCC(=O)N2CCN(c3ccccc3)CC2)[nH]c(=O)c1C | – | 7.64%
31 | Cc1c(NC(=O)Nc2ccccc2)cccc1[N+](=O)[O-] | – | -7.61%
32 | O=C(Cn1c(-c2cncs2)nc2ccccc21)NC1CCCC1 | – | -7.74%
33 | O=C(Nc1ccc(Cl)cn1)Nc1cccs1 | – | 13.8%
34 | CN(C)c1ccnc2sc3c(=O)n(Cc4ccccc4)cnc3c12 | – | -24%
35 | O=C(CCS(=O)(=O)c1cccc2nsnc12)N1CCN(c2ccccc2F)CC1 | – | -8.49%
36 | COc1ccc(NC(=O)C2CCCN(S(=O)(=O)c3c(C)[nH]c(=O)[nH]c3=O)C2)c(OC)c1 (stereo not drawn) | – | 7.41%
37 | COc1ccc(Cl)cc1C(=O)NCc1cn(C)nc1C | – | 1.02%
38 | COc1ccc(C(=O)Nc2ccc(CN3CCOCC3)cc2)cc1 | – | -18%
39 | CCOc1cccc(/C=C/c2ccc3ccccc3n2)c1OC(C)=O | 1.58 µM (active) | –
40 | CCN(CC)S(=O)(=O)c1ccc2c(c1)N(CC(=O)NCC(C)c1ccccc1)C(=O)CO2 (stereo not drawn) | – | 12.9%
41 | CC(C)(C)NS(=O)(=O)c1ccc(NC(=O)NC2CCCCC2)cc1 | – | -0.432%
42 | Cc1ccc(CN(C(=O)COc2ccc(Cl)cc2C)C2CCS(=O)(=O)C2)o1 (stereo not drawn) | – | 11.9%
43 | CCCCCn1c(=O)[nH]c2cc(C(=O)NCCN(C)CCCC)ccc2c1=O | – | 15.9%
44 | O=c1c(-c2ccccc2)coc2c(CN3CCOCC3)c(O)ccc12 | – | -18.2%

Row | Compound | Potency | activity change, positive = activation
45 | Cc1ccc(CCNC(=O)c2ccc3c(c2)N(Cc2cc(C)ccc2C)C(=O)c2ccccc2S3=O)cc1 (stereo not drawn) | – | -9.89%
46 | c1ccc(C2=Nc3cccc4cccc(c34)N2)cc1 | – | -6.88%
47 | CC(C)N1CCC(NC(=O)Nc2ccccc2)CC1 | – | -0.391%
48 | Cn1c(=NC(=O)CSCC(=O)N2CCCCC2)sc2ccccc21 | – | 4.56%
49 | CC(=O)c1nn(-c2cccc(Br)c2)cc1C(=O)c1cccc2ccccc12 | – | -21.6%
50 | CCc1ccc2oc(-c3ccc(C)c(NC(=O)/C=C/c4ccco4)c3)nc2c1 | – | 4.88%
51 | O=C(CSc1ncc(S(=O)(=O)c2ccc(Br)cc2)c(=O)[nH]1)Nc1ccc2c(c1)OCCO2 | – | -4.42%
52 | Cc1ccc(NC(=O)c2csc3c2CCCC3)cc1 | 4.47 µM (active) | –
53 | CCOc1cc(C2c3c(-c4ccc(Br)cc4)n[nH]c3C(=O)N2c2ccc(Cl)cc2)ccc1O (stereo not drawn) | – | -31.4%
54 | O=C(CSC(=S)N1CCOCC1)c1ccccc1 | 0.794 µM (active) | –
55 | Cc1cc(Nc2ccccc2)n(C(=O)c2ccc(N)cc2)n1 | 11.2 µM (active) | –
56 | COc1ccc(-c2cn3ccsc3n2)cc1 | 15.8 µM (active) | –
57 | COc1ccc(CNc2nc(-c3ccc(Cl)cc3)cc(C(F)(F)F)n2)cc1 | – | -27.8%
58 | COc1cccc(NC(=O)CC2C(=O)NCCN2C(=S)Nc2ccc(F)cc2)c1 (stereo not drawn) | – | -6.38%
59 | Cc1ccc(NC(=O)NC(C)c2c(-n3cccc3)sc(C)c2C)c(C)c1 (stereo not drawn) | – | -3.47%
60 | CCc1nn(CCCC(=O)NC(C)c2ccccc2)c(=O)c2cc3occc3n12 (stereo not drawn) | – | 4.04%
61 | Cc1ccc(C(=O)NNC(=O)c2cccs2)cc1 | – | 75.8%
62 | Cc1cc(C)c2nc(NC(=O)C3CCCO3)sc2c1 (stereo not drawn) | 12.6 µM (active) | –
63 | Cc1nn(Cc2ccccc2)c(Cl)c1C(=O)OC1CCOC1=O (stereo not drawn) | – | 15.5%
64 | O=C(Nc1cccnc1)c1ccc2c(c1)OCO2 | – | 27.6%
65 | COc1cc2[nH]c(=O)n(Cc3ccc(C(=O)NCc4ccc(C)cc4)cc3)c(=O)c2cc1OC | – | 12.5%
66 | COc1ccccc1NC(=O)C1=C(C)NC(=O)NC1c1ccc(C)s1 (stereo not drawn) | – | 1.35%

Row | Compound | Potency | activity change, positive = activation
67 | CCCn1c(NCc2ccc(N(CC)CC)cc2)nc2ccccc21 | – | -50.8%
68 | O=C(NCC1CCC(C(=O)O)CC1)OCc1ccccc1 (stereo not drawn) | – | -2.66%
69 | COc1ccccc1-c1cc2nc(C)c(CCC(=O)NC3CCCCC3)c(C)n2n1 | – | -6.73%
70 | O=C(CCn1c(SCC(=O)c2ccccc2)nc2ccccc2c1=O)NCc1ccc(F)cc1 | – | 2.41%
71 | Cc1cc(C)cc(NC(c2nnc(-c3cccc(F)c3)o2)c2ccc(F)cc2Cl)c1 (stereo not drawn) | – | -3.55%
72 | COc1cccc(Cn2c(SCc3ccc(C(=O)N4CCC(C)CC4)cc3)nc3ccncc32)c1 | – | -57.7%
73 | CC(=O)Nc1ccc(NC(=O)C(C)OC(=O)c2ccccc2C(=O)c2ccc(Cl)c([N+](=O)[O-])c2)cc1 (stereo not drawn) | 25.1 µM (active) | –
74 | COc1ccc2c(c1)CCc1c(C(=O)Nc3c(C)n(C)n(-c4ccccc4)c3=O)noc1-2 | – | -28%
75 | Cc1ccc(CNC(=O)CCNS(=O)(=O)c2ccc3c(c2)oc(=O)n3C)cc1 | – | -6.56%
76 | CCOC(=O)c1ccc(NC(=O)c2csc3c2CCCCC3)cc1 | – | -16.6%
77 | Cc1ccccc1CNC(=O)Cn1c(C)c2cnn(-c3ccccc3)c(=O)c2c1C | – | 8.24%
78 | Cc1ccc(S(=O)(=O)Nc2ccccc2CNc2c(C)n(C)n(-c3ccccc3)c2=O)cc1 | – | -10.8%
79 | COc1ccccc1Nc1cc(C(=O)NCCCN(C)C2CCCCC2)c2ccccc2n1 | – | -53.1%
80 | O=C(COc1ccccc1)N1CCc2ccccc2C1 | – | 3.79%
81 | O=C(c1ccc(Cl)cc1)n1nc(-c2cccnc2)nc1NCc1ccc(F)cc1 | – | 1.47%
82 | CCN(CC)C(=O)c1sc2nc(-c3ccccc3)ccc2c1N | 7.94 µM (active) | –
83 | O=C(OC1CCOC1=O)c1ccc(-c2nc3ccccc3s2)s1 (stereo not drawn) | 12.6 µM (active) | –
84 | CCCCOc1ccc(CN2C(=O)C(=O)c3cc(Br)cc(C)c32)cc1OC | – | -33.5%
85 | CCCCn1c(CNC(=O)C23CC4CC(CC(C4)C2)C3)nnc1SCC(=O)Nc1ccc(C)cc1 | – | 5.94%
86 | O=c1c(-c2ccccc2)coc2cc(O)ccc12 | 22.4 µM (active) | –
87 | Cc1cc(C)nc(Nc2cc([N+](=O)[O-])ccc2C)n1 | – | -11.5%
88 | Cc1cc(NC(=O)c2ccc(-c3ccc(Cl)cc3)o2)cc(-c2nc3ncccc3o2)c1O | – | -0.868%

Row | Compound | Potency | activity change, positive = activation
89 | NC(=O)CSc1nc2c(oc3ccccc32)c(=O)n1Cc1ccccc1 | – | -5.05%
90 | Cc1ccc(-c2nnc3c4ccccc4c(C)nn23)cc1NC(=O)c1cccc(Br)c1 | – | -0.0665%
91 | Cc1ccc(CN2COc3cc(C)c4c(oc(=O)c5ccccc54)c3C2)cc1 | – | -3.2%
92 | CCCC(=O)Nc1cccc(-c2cn3ccsc3n2)c1 | – | 5.02%
93 | Cc1nn(-c2nc(-c3ccccc3)cc(C(F)(F)F)n2)c(C)c1Cl | – | -3.6%
94 | COc1cc(SC)ccc1C(=O)Nc1cc(C)ccn1 | 2.24 µM (active) | –
95 | COc1cc(/C=N\Nc2ccc([N+](=O)[O-])cn2)ccc1OCC(=O)O | – | 7.65%
96 | COc1cc(OC)c(C(=O)Nc2ccc(N(C)C)cc2)cc1OC | – | -2.79%
97 | Cc1cccc(NC(=O)/C=C/c2ccc3c(c2)OCO3)n1 | 2.24 µM (active) | –
98 | Cc1cc(C(=O)OCC(=O)Nc2nnc(C(C)C)s2)c2ccccc2n1 | – | 10.4% [at 1.84 µM]
99 | COc1cccc(-c2nc3n(n2)C(c2ccccc2Cl)C(C(N)=O)=C(C)N3)c1 (stereo not drawn) | 15.8 µM (active) | –
100 | Cc1cc(C)cc(OCC(=O)Nc2ccc(S(=O)(=O)Nc3ccccn3)cc2)c1 | – | -4.75%
101 | COc1ccc(C(=O)Nc2nc(-c3ccc(S(=O)(=O)N4CCOCC4)cc3)cs2)cc1 | – | -69.5%
102 | C=CCN(c1ccc(C(=O)Nc2cc(C)cc(C)c2)cc1)S(C)(=O)=O | – | -19.8%
103 | COc1ccc(C(=O)Cc2cnn(-c3ccccc3)c2)c(O)c1 | 17.8 µM (active) | –
104 | COc1ccc(C)cc1N(CC(=O)N1CCC(C)CC1)S(=O)(=O)c1ccc(C)cc1 | – | -6.31%
105 | CCOc1ccc(S(=O)(=O)N(CC(=O)NCCSCc2ccc(C)cc2)c2ccccc2)cc1 | – | -13.4%
106 | Cc1ccc(Cn2ccc(NC(=O)c3cc(C(C)C)on3)n2)cc1 | – | 6.87%
107 | COc1ccc(-n2nc(C(=O)NCCc3ccc(Cl)cc3)c3c4ccccc4n(C)c3c2=O)cc1Cl | – | -6.22%
108 | COC(=O)c1sc(NC(=O)c2csc3c2CCCC3)nc1C | 2.51 µM (active) | –
